From the supplement of paper PMC11624193, “Coupling cellular drug-target engagement to downstream pharmacology with CeTEAM” (Nature Communications, 2024)
Where “and” joins values, the source holds several entries; their conditions need not be identical. Equal values may be shown once. Where a name gives a salt, the structure may show the parent alone. Unmarked numbers belong to inactive results.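 Rule for the calls: active = log2 fold change beyond 2 SD from the library mean after excluding viability outliers; inactive = within 2 SD.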

Each molecule was assayed against PARP1 L713F-nLuc biosensor (HCT116) (UniProt P09874) (assay: PARP1 L713F-nLuc/akaLuc ratio relative to DMSO control (biosensor stabilization) (fold change); higher = more PARP1 biosensor stabilization (target engagement / stabilizer), active = hit call of the paper). Conditions: stock concentration (mM; final µM = stock mM x 1): 10; 24 h.
Sequence of PARP1 L713F-nLuc biosensor (HCT116) (P09874 whole entry L713F, looked up): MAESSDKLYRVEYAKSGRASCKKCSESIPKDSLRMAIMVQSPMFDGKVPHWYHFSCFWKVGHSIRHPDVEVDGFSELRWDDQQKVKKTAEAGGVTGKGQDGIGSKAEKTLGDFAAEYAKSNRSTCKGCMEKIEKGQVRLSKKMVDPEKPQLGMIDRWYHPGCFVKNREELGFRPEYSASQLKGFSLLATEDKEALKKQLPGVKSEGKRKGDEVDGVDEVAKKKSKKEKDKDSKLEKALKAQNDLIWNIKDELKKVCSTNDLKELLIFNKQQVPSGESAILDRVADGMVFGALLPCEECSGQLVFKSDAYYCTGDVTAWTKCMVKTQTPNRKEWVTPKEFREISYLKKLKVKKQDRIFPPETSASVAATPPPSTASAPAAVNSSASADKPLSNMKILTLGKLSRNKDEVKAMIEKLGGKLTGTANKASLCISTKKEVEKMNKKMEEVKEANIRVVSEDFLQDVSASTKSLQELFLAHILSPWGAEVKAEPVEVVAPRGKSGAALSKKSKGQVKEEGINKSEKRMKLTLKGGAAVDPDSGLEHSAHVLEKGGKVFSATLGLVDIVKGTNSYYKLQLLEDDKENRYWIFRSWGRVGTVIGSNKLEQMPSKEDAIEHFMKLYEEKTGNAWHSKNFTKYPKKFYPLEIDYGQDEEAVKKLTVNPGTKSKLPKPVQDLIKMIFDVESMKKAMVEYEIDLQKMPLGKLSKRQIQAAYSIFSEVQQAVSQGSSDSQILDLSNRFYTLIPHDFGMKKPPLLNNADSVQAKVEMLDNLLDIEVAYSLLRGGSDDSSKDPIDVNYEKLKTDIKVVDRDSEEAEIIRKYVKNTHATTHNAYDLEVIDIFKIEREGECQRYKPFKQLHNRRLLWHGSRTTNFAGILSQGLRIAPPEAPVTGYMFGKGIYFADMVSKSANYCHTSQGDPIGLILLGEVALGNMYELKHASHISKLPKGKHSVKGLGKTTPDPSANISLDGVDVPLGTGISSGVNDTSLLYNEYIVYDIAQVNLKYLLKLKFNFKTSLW

Structure (SMILES)	PARP1 L713F-nLuc/akaLuc ratio
Cn1cc(C2=C(c3cn(CCCSC(=N)N)c4ccccc34)C(=O)NC2=O)c2ccccc21 [Ro 31-8220 (mesylate)]	1.62
CN(C)[C@H]1CN(C2CCc3cccc(F)c32)C[C@@H]1c1ccc(N2CCN(S(C)(=O)=O)CC2)cc1 (stereo partly drawn)	4.18 (active)
N#Cc1ccc(C(=O)N(Cc2cccs2)C2CC2)cc1	1.18
COc1cc(C=CC(=O)O)cc(OC)c1O (stereo in doubt) [Sinapinic acid]	0.83
N#Cc1ccc(-c2cnc3[nH]cc(NC(=O)c4cccnc4)c3c2)cc1	0.668
O=C1c2cccc(O)c2C(=O)c2c(O)cccc21 [Danthron]	1.32
N#Cc1cc2cc(CN3CCC(Nc4ncnc5sc(CC(F)(F)F)cc45)CC3)ccc2[nH]1	1.05
Cc1cc(Nc2ccc(NC(=O)c3ccc(Nc4ccnc5ccccc45)cc3)cc2)nc(N)n1	1.38
N=C(NC(=N)N1CCCC1)Nc1ccc(OC(F)(F)F)cc1	1.01
Cn1cc(C(N)=O)ccc1=O [Nudifloramide]	0.909
COc1cc(N2CCC(N3CCN(C)CC3)CC2)ccc1Nc1ncnc(Nc2ccccc2S(=O)(=O)C(C)C)n1	0.97
O=C1NC(=O)[C@@H](c2cn3c4c(cccc24)CCC3)[C@@H]1c1c[nH]c2ccccc12 [Tivantinib (ARQ 197)]	0.773
CC(=O)Nc1ccccc1-c1cccc2c1[nH]c1ccccc12	0.622
CO[C@H]1C[C@@H]2CC[C@@H](C)[C@@](O)(O2)C(=O)C(=O)N2CCCC[C@H]2C(=O)O[C@H]([C@H](C)C[C@@H]2CC[C@@H](O)[C@H](OC)C2)CC(=O)[C@H](C)/C=C(\C)[C@@H](O)[C@@H](OC)C(=O)[C@H](C)C[C@H](C)/C=C/C=C/C=C/1C [Rapamycin (Sirolimus)]	0.6
CN1CCC(COc2cnc(-c3cccc(Cn4nc(-c5cccc(C#N)c5)ccc4=O)c3)nc2)CC1	0.968
Cn1nnc2c(C(N)=O)ncn2c1=O [Temozolomide]	0.833
CS(=O)(=O)c1ccc(Oc2cc(F)cc(C#N)c2)c2c1[C@H](O)C(F)(F)C2	1.42
CC1(N)CCN(c2cccnc2NC(=O)c2nc(-c3ncccc3C(F)(F)F)cnc2N)CC1 [Darovasertib]	0.6
CO[C@@]12[C@H](COC(N)=O)C3=C(C(=O)C(C)=C(N)C3=O)N1C[C@@H]1N[C@@H]12 [Mitomycin C]	1.07

Structure (SMILES)	PARP1 L713F-nLuc/akaLuc ratio
CC(C)(O)CNc1nc(Nc2ccnc(C(F)(F)F)c2)nc(-c2cccc(C(F)(F)F)n2)n1 [Enasidenib (AG-221)]	1.96
CC(C)Nc1cc(-c2c[nH]c(C(=O)N[C@H](CO)c3cccc(Cl)c3)c2)c(Cl)cn1	0.364
CCN(CC)Cc1cc(Nc2ccnc3cc(Cl)ccc23)ccc1O [Amodiaquine (dihydrochloride)]	1.11
O=C(NC[C@H](O)CN1CCc2ccccc2C1)c1cc(NC2COC2)ncn1	0.532 and 0.854
N#C/C(=C\c1ccc(O)c(O)c1)C(=O)NCc1ccccc1	1.13 and 0.936
Clc1ccc(-c2csc(NN=C3CCCC3)n2)cc1	0.775
C[C@]12CCCN1CC1=NNC(=O)c3cc(F)cc4[nH]c2c1c34 [Pamiparib]	5.97 (active)
CO[C@H]1CNC[C@@H](OCC2CCC(F)(F)CC2)[C@@H]1Nc1ncc(-c2cncc(C)c2)c2cc(C)c(=O)[nH]c12	1.63
Cc1nc(C(=O)NCC(=O)O)c(O)c2ccc(Oc3ccccc3)cc12 [Roxadustat (FG-4592)]	1.63
NC(=O)c1cccc2cn(-c3ccc([C@@H]4CCCNC4)cc3)nc12 [Niraparib (tosylate)]	7.76 (active)
CCOC(=O)c1ccnc(CNCC(=O)N(CC)CCN(C)C)c1	2.92 (active)
O=c1cc(O)cc(/C=C/c2ccc(O)c(O)c2)o1 [Hispidin]	1.19
COc1nc(Nc2cc(S(C)(=O)=O)ccc2N[C@@H](c2cccc3c2OC(F)(F)O3)c2ncccc2Cl)nc(N2CCNCC2)n1	0.707
CCCS(=O)(=O)N[C@H]1C[C@@H](N(C)c2ncnc3[nH]ccc23)C1 [Abrocitinib]	0.869
Nc1nc2cc(-c3ccc4ncc(C(=O)N5CCOCC5)n4c3)ccc2o1 [Serabelisib (INK-1117,MLN-1117,TAK-117)]	1.31
CCN(CCN(C)C)C(=O)CNCc1cc(C(N)=O)ccn1 [KDOAM-25 (citrate)]	1.15
FC(F)(F)c1ccc(CNc2ccc(Cc3c[nH]c4ncc(Cl)cc34)cn2)cn1 [Pexidartinib (PLX3397)]	0.69
CCCCC(=O)OCC(=O)[C@]1(O)Cc2c(O)c3c(c(O)c2[C@@H](O[C@H]2C[C@H](NC(=O)C(F)(F)F)[C@H](O)[C@H](C)O2)C1)C(=O)c1c(OC)cccc1C3=O [Valrubicin]	1.13
NC(=O)C1CCCc2c1[nH]c1ccc(Cl)cc21 (stereo not drawn) [Selisistat]	0.963
